TDP1 cell noCPT: qHTS for Inhibitors of human tyrosyl-DNA phosphodiesterase 1 (TDP1): qHTS in cells in absence of CPT | actives 15% (n = 420,000) | Potency, µM (doses to about 46.2 µM), for inactives: top-dose activity change, negative = growth inhibition, actives largely listed as inhibitors | DT40 Tdp1-/- hTDP1 cells, no CPT, ATP luminescence, 48 h | AID 686978, 2013; further: potency means the concentration at half of the fitted maximal effect; nearly all actives have a fitted effect of over 55% in size
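Chicken DT40 Tdp1-/- cells complemented with human TDP1, screened without camptothecin (DMSO vehicle only), 400 cells/well. Compounds pin-transferred, cells incubated at 37 °C for at least 48 hr. Growth read as ATP-dependent luminescence (CellTiter-Glo, 30 min at RT).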
HT1080 IDH1KD tx: toxicity to HT-1080 IDH1 knockdown cells (counter line); HT-1080 IDH1 knockdown viability, ATP luminescence, 48 h; Potency, µM (series often up to 46.1 µM), for inactives: at the top dose activity, negative = toxicity, actives largely listed as cytotoxic; actives 2% (n = 360,000); AID 686971;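 further: potency means the concentration at half of the fitted maximal effect; 0% = DMSO wells and -100% = cell-free medium wells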
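Assay cells: HT-1080 with IDH1 knockdown, 750 per well, RPMI/5% FBS. Exposure: 48 h at 37 °C following 2 h pre-incubation. Read: CellTiter-Glo luminescence; fitted concentration-response, curve class assigned.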
IL1B secr inh: blocks inflammasome-driven IL-1 beta release. THP-1 LPS/ATP IL-1B secretion, AlphaLISA, 16 h; stronger effect = lower value. activity change, % at 57.5 µM. actives 4.7% (n = 360,000); in the data active means activity change below about -50%; inconclusive means mostly about -30% to -49%
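THP-1 cells pretreated 1 hr with compounds (up to 57.5 uM final), then stimulated with LPS (250 ng/mL final) plus ATP (1.25 mM final); secreted IL-1B measured by AlphaLISA after 16 hr, decreased signal indicating inhibition.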
HT1080NT lethal: kills 2HG-producing HT-1080-NT fibrosarcoma cells; HT-1080-NT fibrosarcoma viability, CellTiter-Glo ATP luminescence, 48 h; Potency, µM (top dose mostly 46.1 µM), for inactives: at the highest dose activity, negative = less viability, most hits filed as cytotoxic; actives 1.6% (n = 360,000); AID 686970;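 further: NT is the 2HG producing partner of a matched IDH1 knockdown line; potency means the concentration at half of the fitted maximal effect; 0% = DMSO-treated cells and -100% = media-only wells without cells; nearly all actives have a fitted effect of over 55% in size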
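Viability by CellTiter-Glo luminescence after 48 h compound exposure at 37C of HT-1080-NT cells (750/well, RPMI, 5% FBS). % activity scaled between DMSO wells and medium-only wells, then curve-fitted and categorized by curve class.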
TDP1 cell CPT: growth inhibition of DT40 Tdp1-/-;hTDP1 cells with camptothecin (screen for TDP1 inhibitors); chicken DT40 Tdp1-/-;hTDP1 cells + 20 nM CPT, ATP luminescence, 48 h; Potency, µM (top dose mostly 46.2 µM), inactives show at the top dose activity change, negative = growth inhibition, usual class: inhibitors; actives 12% (n = 420,000); further: potency means the concentration at half of the fitted maximal effect; nearly all actives have a fitted effect of over 55% in size
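Chicken DT40 Tdp1-/- cells complemented with human TDP1, 400 cells/well, exposed to compounds plus 20 nM camptothecin for at least 48 h at 37 C; viability read as ATP content by CellTiter-Glo luminescence.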
ELG1 repair inh: ELG1-dependent DNA repair inhibition; HEK293T ELG1-luciferase reporter, luminescence, 16 h; DNA damage induced by 5-fluorouridine; actives 2.3% (n = 330,000); Potency, µM (titrated, usually from 46.1 µM), without a hit: at the top dose activity change, negative = inhibition, hits mostly inhibitors; further: potency means the concentration at half of the fitted maximal effect; nearly all actives have a fitted effect of over 55% in size
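Quantitative HTS, concentration-response format. 2,000 cells/well co-treated with 5-fluorouridine and compound, 16 hr in 5% CO2 at 37 °C; ONE-Glo luminescence read after 30 min.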
Numbers without * were called inactive; ? = inconclusive; / = not tested or not shown. In the library only some 19% were active in any assay of this set; here they are far more common. Unless noted, the call rests on the fitted dose curve; in most records, active means well fitted curve in the direction sought with a large enough effect; inconclusive means small, poorly fitted or top-dose-only effect, or another doubt; inactive means no such curve, though single readings can be large; an effect the other way counts as inactive or inconclusive. Unless noted, on the % scale 0 is the no-effect control and ±100 the full control effect.

SMILES	TDP1 cell noCPT	HT1080 IDH1KD tx	IL1B secr inh	HT1080NT lethal	TDP1 cell CPT	ELG1 repair inh
COc1ccc(-c2noc(-c3ccccc3-c3ccccc3)n2)cc1OC	26µM*	-3%	19	-3%	?	-19%
CCC(=O)c1ccc2c(c1)OCCO2	3%	6%	-6	6%	-21%	26%
O=C(NC1CCCCC1)C(c1ccccn1)N(C(=O)Cc1cccs1)c1ccc(Cl)cc1 (centres undefined)	?	?	?	?	29µM*	-2%
CC(C)CN1CCC2(CC1)CCN(S(=O)(=O)c1ccccc1)CC2	23µM*	/	/	/	?	/
CC(C)(C)NC(=O)NC(=O)CN1CCN(C(c2ccccc2)c2ccccc2)CC1	?	4%	3	12%	9.2µM*	?
CCSc1nnc(NC(=O)CN2C(=O)NC3(CCCC3)C2=O)s1	-28%	6%	4	4%	2%	13%
COc1cc(/C=C/C=C2/CC/C(=C/C=C/c3ccc(O)c(OC)c3)C2=O)ccc1O	2.6µM*	-10%	-92*	-11%	2.3µM*	/
COc1ccc(C(C(=O)Nc2ccc3c(c2)OCO3)N(C)C(=O)Cc2c[nH]c3ccccc23)cc1 (centres undefined)	?	?	-58*	?	18µM*	?
O=C1C=C(C2OC(CO)C(O)C2O)C(=O)N1 (centres undefined)	6.5µM*	9%	?	5%	4.6µM*	/
COc1ccc(NC(=O)c2cc(-c3ccc(F)cc3OC)n[nH]2)c(C)c1	?	-2%	?	4%	?	/
Cc1ccc(OCCn2c(SCCO)nc3c(N)ncnc32)cc1	?	-25%	0	-10%	?	-8%
COc1ccccc1-n1nc(-c2ccccc2)c2cnc3c(F)cc(F)cc3c21	-22%	/	/	/	-9%	/
Cc1cccc(NC(=O)c2ccc(C)c(S(=O)(=O)N3CCCCC3)c2)n1	?	-12%	-12	-3%	?	9%
Cc1ccc(-c2cc(=O)c3ccccc3[nH]2)cc1	9.2µM*	?	0	?	16µM*	?
CC(C)C[C@H]1CN([C@@H](CC(C)C)CN2CCCC2CN2C(=S)NC[C@@H]2Cc2ccc(O)cc2)C(=S)N1CC1CCCCC1 (some centres undefined)	?	3%	-2	2%	?	/
FC(F)(F)c1ccccc1-c1nccc(NCCN2CCOCC2)n1	5%	/	/	/	7%	/
O=C(NC1CCN(Cc2ccccc2)CC1)c1ccccc1Cl	0%	3%	-6	1%	0%	17%
N#CC(C#N)=CC1=C2OC(c3ccccc3)=CC(c3ccccc3)=C2CCC1	13µM*	13%	-10	8%	26µM*	0%
Cc1ccc(OCC(=O)N/N=C/c2cn(Cc3ccccc3)c3ccccc23)cc1	?	-3%	15	?	-23%	-21%
CC1(C(=O)NCC2CCCCC2)CCN1CCc1ccccc1 (centres undefined)	?	-20%	6	-25%	?	/
Cc1ccc(C2CC(=O)C=C(NCc3ccccc3)C2)cc1 (centres undefined)	4.6µM*	21µM*	-17	?	5.2µM*	-20%
COCCNC(=S)Nc1cccc2cnccc12	4%	9%	22	8%	-24%	?
COc1cc(-c2n[nH]c(=S)n2/N=C/c2cccn2C)cc(OC)c1OC	18µM*	-21%	45	-17%	?	?
Cc1ccc(CNC(=O)CN(C)C2=NS(=O)(=O)c3ccccc32)cc1	9.2µM*	-6%	41	-3%	13µM*	?
O=C(NC1CCCCC1)C(c1ccc2ncccc2c1)N(Cc1ccc2c(c1)OCO2)C(=O)c1cccs1 (centres undefined)	?	?	-69*	?	18µM*	?
SMILES	TDP1 cell noCPT	HT1080 IDH1KD tx	IL1B secr inh	HT1080NT lethal	TDP1 cell CPT	ELG1 repair inh
Cc1ccc(NC(=O)CSc2nc3ccccc3c(=O)n2CCCN2CCCCC2)cc1C	?	?	0	-14%	26µM*	-1%
Cn1c(=NC(=O)CCl)sc2ccccc21	4.1µM*	6.5µM*	-120*	5.8µM*	2.6µM*	?
COCCn1c(C)cc(O)c(C(c2ccc(F)cc2)N2CCN(c3ccccc3)CC2)c1=O (centres undefined)	4%	/	/	/	-7%	/
CCOc1ccc2nc(NC(=O)c3ccoc3C)sc2c1	8.2µM*	3.7µM*	?	2.3µM*	9.2µM*	?
Cc1cccc(Nc2cc(=O)n(C)c(=O)n2C)c1	3%	0%	7	5%	-13%	/
Cc1c(C)c2c(cc(C)c3c(-c4ccccc4)coc32)oc1=O	1%	/	/	/	-1%	/
Cc1ccc(Cl)cc1N1CCN(CC(=O)Nc2ccc(CN3CCCCC3)cc2)CC1	?	23µM*	-18	21µM*	?	-15%
COc1ccc(CNCc2cc3c(C(C)(C)C)nn(-c4ccccc4)c3[nH]c2=O)cc1	18µM*	?	10	?	26µM*	-14%
Cc1ccc(-c2cc(C(=O)Nc3cccc(S(=O)(=O)N(C)C)c3)c3ccccc3n2)o1	16µM*	-4%	-18	-7%	?	?
Cc1ccc(C(=O)NCCSc2ccccc2)cc1S(=O)(=O)Nc1ccccc1	-27%	?	?	-14%	-23%	?
COC(=O)c1ccc(C2c3[nH]c4ccccc4c3C[C@H]3C(=O)N(C)CC(=O)N23)cc1 (some centres undefined)	26%	?	28	?	37%	-11%
CCOc1ccccc1CNC(=O)CCCn1ccc2cc(S(=O)(=O)N3CCCC3)ccc21	21µM*	-7%	5	-26%	23µM*	?

From PubChem BioAssay
